Experimental data: PubChem BioAssay (NCI)
The panel holds about 83,000 compounds, 20% with a hit somewhere; the sample as a whole holds those more often.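 Step 1: grow cells in 96-well plates. Step 2: add test compound at a single concentration. Step 3: incubate 48 h. Step 4: record percent growth.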 Values without a mark were called inactive. The source made the active and inactive calls. Rule for the calls: active = growth percent below 10; inactive = the rest.

Assays:
Assay in all cases: NCI-60 one-dose screen, 48 h (100 = growth as untreated, 0 = no growth, -100 = all killed)
Settings in all cases: 10 µM
NCI-H23 lung = test system: NCI-H23 lung
NCI-H226 lung = test system: NCI-H226 lung
NCI-H322M lung = test system: NCI-H322M lung
HOP-62 NSCLC = test system: HOP-62 NSCLC
NCI-H460 lung = test system: NCI-H460 lung
HOP-92 NSCLC = test system: HOP-92 NSCLC
NCI-H522 lung = test system: NCI-H522 lung
A549/ATCC NSCLC = test system: A549/ATCC NSCLC
786-0 renal = test system: 786-0 renal
COLO 205 colon = test system: COLO 205 colon
DU-145 prostate = test system: DU-145 prostate
K-562 leukemia = test system: K-562 leukemia
MALME-3M melanoma = test system: MALME-3M melanoma
MDA-MB-231 breast = test system: MDA-MB-231 breast
SF-268 CNS = test system: SF-268 CNS
SF-295 CNS = test system: SF-295 CNS
SF-539 CNS = test system: SF-539 CNS
UACC-257 melanoma = test system: UACC-257 melanoma
M14 melanoma = test system: M14 melanoma
RXF 393 renal = test system: RXF 393 renal

Compound	growth (NCI-H23 lung)	growth (NCI-H226 lung)	growth (NCI-H322M lung)	growth (HOP-62 NSCLC)	growth (NCI-H460 lung)	growth (HOP-92 NSCLC)	growth (NCI-H522 lung)	growth (A549/ATCC NSCLC)	growth (786-0 renal)	growth (COLO 205 colon)	growth (DU-145 prostate)	growth (K-562 leukemia)	growth (MALME-3M melanoma)	growth (MDA-MB-231 breast)	growth (SF-268 CNS)	growth (SF-295 CNS)	growth (SF-539 CNS)	growth (UACC-257 melanoma)	growth (M14 melanoma)	growth (RXF 393 renal)
O=C(Nc1cccc(C(F)(F)F)c1)c1cncc(C#Cc2cnc3ccc(N4CCOCC4)nn23)c1	-58.7% (active)	-4.93% (active)	5.52% (active)	6.8% (active)	0.042% (active)	-48% (active)	-34.1% (active)	7.95% (active)	-22.9% (active)	-48% (active)	0.548% (active)	9.1% (active)	-29.7% (active)	-8.01% (active)	-31% (active)	-8.57% (active)	-88.1% (active)	3.22% (active)	-49.3% (active)	–
CCCn1c(O)c(N=Nc2nc(-c3cc4ccccc4oc3=O)cs2)c2cc(Br)ccc21	94.8%	93.9%	102%	94.8%	110%	86.3%	93.4%	110%	75.1%	139%	101%	110%	88%	89.2%	89.8%	85.3%	85%	107%	97.6%	–
N#Cc1c(-c2ccc(Cl)cc2)cc(-c2ccccc2)nc1OCc1ccccc1	76.7%	74.7%	96.6%	84.9%	51.9%	90.8%	69.3%	73.8%	107%	106%	90.7%	45%	102%	80.2%	92.9%	66.2%	75.2%	80.6%	90.9%	–
COc1ccc(C2N(c3ccc(Br)cc3)N=C(C(C)=O)N2[C@H]2[C@H](OC(C)=O)O[C@H](COC(C)=O)[C@@H](OC(C)=O)[C@@H]2OC(C)=O)cc1 (stereo not given in full)	75.4%	69.6%	73.7%	92%	52.1%	79.2%	48.1%	66.1%	92.6%	88.1%	85.7%	65%	93.4%	72.1%	74.9%	64.1%	80.7%	89.9%	81.5%	–
COc1cccc2nc(Nc3cccc(NC(=O)c4ccc(CN5CCCN(C)CC5)c(C(F)(F)F)c4)c3)ccc12	-97.9% (active)	-70.5% (active)	-100% (active)	-74.7% (active)	-83.6% (active)	-83.5% (active)	-67.5% (active)	-75.6% (active)	-84.9% (active)	-56.9% (active)	-83.4% (active)	5.93% (active)	-96.3% (active)	-99.1% (active)	-50.3% (active)	-97.7% (active)	-100% (active)	-86% (active)	-90.5% (active)	–
Nc1nc(Nc2ccc(Cl)cc2)nn1Cc1cccc(Br)c1	31.7%	41.5%	44.7%	52.5%	17.9%	-9.09% (active)	27.6%	45%	37.4%	24.7%	53.3%	20.5%	50.6%	42.6%	40.7%	44.7%	37.8%	58.2%	35.8%	–
COc1ccc2[nH]cc(/C=N/Nc3ccc(Br)cn3)c2c1	36.6%	40%	43.8%	45.8%	16.2%	-24.5% (active)	38.5%	23%	-3.93% (active)	37.4%	40.7%	9.92% (active)	63.9%	6.27% (active)	21%	17.4%	18.8%	52.6%	8.66% (active)	–
O=C1CCC(N2Cc3cc(NC(=O)COc4ccccc4)ccc3C2=O)C(=O)N1 (stereo not given)	101%	48.1%	80.3%	65.7%	113%	-0.508% (active)	91%	85%	71.8%	74.6%	111%	93.6%	19.2%	25.1%	87.3%	71.5%	78.4%	110%	56.3%	–
COc1ccc(OC)c(-c2cc(-c3c[nH]c4ccccc34)nc(N)c2C#N)c1	-9.65% (active)	14%	24.8%	10% (active)	-42.5% (active)	-36.8% (active)	-5.53% (active)	21.1%	-52.3% (active)	-23.2% (active)	13%	8.61% (active)	-3.02% (active)	12.8%	9.75% (active)	-69.4% (active)	-60.3% (active)	22.4%	-8.47% (active)	–
O=S(=O)(Nc1ncccn1)c1ccc(-n2c(-c3ccccc3)nc(-c3ccccc3)c2-c2ccccc2)cc1	95.4%	87.8%	96.4%	100%	88.1%	109%	94.4%	89.7%	88%	130%	101%	92.6%	111%	87.7%	85%	65.9%	83.4%	118%	102%	–
COc1ccc2[nH]c(O)c(N=NC(=O)c3cc(-c4ccc(C)cc4)nc4ccccc34)c2c1	86%	90.6%	102%	102%	95.8%	97.8%	99.5%	87.2%	97.2%	112%	90.8%	–	103%	98.3%	80.2%	108%	92.3%	91.2%	99.1%	92.4%
Cc1ccc(-c2cc(-c3cc4ccccc4nc3Cl)[nH]c(=O)n2)cc1	10.1%	-8.6% (active)	32.1%	-9.15% (active)	0.523% (active)	5.62% (active)	-11.7% (active)	35.5%	-22.6% (active)	24.7%	14.2%	1.33% (active)	38.5%	–	6.42% (active)	16.2%	-42.6% (active)	47%	10.2%	-33.9% (active)
CCCn1c(=O)c2[nH]c(-c3ccc(OCc4nc5ccc(F)cc5[nH]4)cc3)nc2n(CCC)c1=O	26.3%	-36.1% (active)	23.8%	-19.4% (active)	-50.8% (active)	-27.5% (active)	24.3%	36%	-87.2% (active)	25.5%	34.2%	34.9%	-52.2% (active)	-46.7% (active)	46.5%	10.6%	-68.9% (active)	31.9%	44.7%	–
CC(=O)c1ccc(NC(=O)NCn2c(=O)[nH]c3ccccc3c2=O)cc1	103%	87.3%	93.8%	96.3%	112%	79.5%	90.2%	97.7%	102%	109%	104%	–	93.2%	95.1%	128%	92.7%	90.6%	98.6%	110%	97.4%
O=c1nc(-c2ccccc2)cc(-c2cc3ccccc3nc2Cl)[nH]1	33.6%	35.6%	64.4%	42.5%	2.46% (active)	41.8%	51.2%	68.9%	-19.8% (active)	45%	38.4%	-11.9% (active)	54.9%	–	38.2%	42.2%	-47.4% (active)	91.2%	38.6%	-16.1% (active)
